Test results as given in PMC11574364.

What was measured:
Test in all cases: protein domain microarray probed with biotinylated miRNA; Domain array: 20 mM Tris-HCl pH 7.4, 200 mM KCl, 0.2 mM EDTA, 0.05% NP40, 2 ug/ul heparin, overnight 4 C. ORF array: PBS pH 7.0 with RNase inhibitor, 100 ng RNA; high values mean tight binding
Details in all cases: ssRNA
TIAL1 = biological target: T1, TIAL1 (Homo sapiens, UniProt Q01085)
T1 sequence: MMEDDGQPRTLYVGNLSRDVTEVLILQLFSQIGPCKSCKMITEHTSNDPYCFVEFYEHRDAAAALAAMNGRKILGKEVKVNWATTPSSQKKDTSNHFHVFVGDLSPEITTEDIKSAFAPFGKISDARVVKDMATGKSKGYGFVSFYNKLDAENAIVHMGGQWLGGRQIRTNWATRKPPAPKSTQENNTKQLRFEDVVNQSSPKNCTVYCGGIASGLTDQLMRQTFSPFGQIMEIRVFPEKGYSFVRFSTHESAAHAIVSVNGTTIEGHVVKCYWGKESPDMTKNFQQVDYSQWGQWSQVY

RBMY1A1 / RBMY1B = RBMY1A1 / RBMY1B (Homo sapiens, UniProt P0DJD3)
SHARP(1) = biological target: T2, SHARP(1) (Homo sapiens, UniProt Q96T58)
T2 sequence: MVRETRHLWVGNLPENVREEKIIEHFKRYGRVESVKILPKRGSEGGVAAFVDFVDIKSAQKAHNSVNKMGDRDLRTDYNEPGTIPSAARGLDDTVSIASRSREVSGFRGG

RBMX2 = biological target: T3, RBMX2 (Homo sapiens, UniProt Q9Y388)
T3 sequence: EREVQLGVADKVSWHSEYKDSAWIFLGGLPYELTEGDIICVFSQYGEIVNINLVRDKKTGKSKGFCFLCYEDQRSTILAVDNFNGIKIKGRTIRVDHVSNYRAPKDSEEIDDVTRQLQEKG

RDM1 = biological target: T4, RDM1 (Homo sapiens, UniProt Q8NG50)
T4 sequence: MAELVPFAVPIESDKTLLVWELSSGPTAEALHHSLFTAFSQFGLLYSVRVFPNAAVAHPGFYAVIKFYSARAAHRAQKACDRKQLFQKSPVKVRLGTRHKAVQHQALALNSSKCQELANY

SHARP(2-4) = biological target: T5, SHARP(2-4) (Homo sapiens, UniProt Q96T58)
T5 sequence: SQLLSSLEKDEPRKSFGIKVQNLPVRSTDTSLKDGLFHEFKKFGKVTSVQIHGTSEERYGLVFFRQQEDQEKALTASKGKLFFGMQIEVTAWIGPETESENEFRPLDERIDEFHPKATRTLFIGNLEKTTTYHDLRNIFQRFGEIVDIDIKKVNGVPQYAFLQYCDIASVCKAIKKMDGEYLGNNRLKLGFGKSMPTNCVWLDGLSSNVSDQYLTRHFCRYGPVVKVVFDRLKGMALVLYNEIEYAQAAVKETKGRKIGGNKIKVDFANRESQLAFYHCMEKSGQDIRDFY

SRSF10 = SRSF10 (Homo sapiens, UniProt O75494)
hnRNP E1(1-2) = hnRNP E1(1-2) (Homo sapiens, UniProt Q15365)
RNPS1 = biological target: T6, RNPS1 (Homo sapiens, UniProt Q15287)
T6 sequence: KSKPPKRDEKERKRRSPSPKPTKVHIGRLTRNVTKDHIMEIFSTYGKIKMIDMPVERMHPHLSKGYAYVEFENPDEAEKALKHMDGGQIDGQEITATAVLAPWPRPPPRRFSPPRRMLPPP

DDX9(2)/DHX9 = DDX9(2)/DHX9 (Homo sapiens, UniProt Q08211)
Chain of DDX9(2)/DHX9 (Q08211 161-271): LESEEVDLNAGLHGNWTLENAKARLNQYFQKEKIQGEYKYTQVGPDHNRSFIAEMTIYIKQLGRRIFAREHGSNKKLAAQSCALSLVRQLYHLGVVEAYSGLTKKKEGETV

Chain of SRSF10 (O75494 1-120): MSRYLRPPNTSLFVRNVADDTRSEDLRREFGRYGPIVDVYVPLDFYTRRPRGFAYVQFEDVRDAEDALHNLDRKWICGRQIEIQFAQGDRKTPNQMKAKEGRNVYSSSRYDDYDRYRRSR
Chain of RBMY1A1 / RBMY1B (P0DJD3 1-110): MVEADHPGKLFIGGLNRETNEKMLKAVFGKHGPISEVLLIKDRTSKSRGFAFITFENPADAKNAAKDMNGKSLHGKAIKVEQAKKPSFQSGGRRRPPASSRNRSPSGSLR
Chain of hnRNP E1(1-2) (Q15365 1-183): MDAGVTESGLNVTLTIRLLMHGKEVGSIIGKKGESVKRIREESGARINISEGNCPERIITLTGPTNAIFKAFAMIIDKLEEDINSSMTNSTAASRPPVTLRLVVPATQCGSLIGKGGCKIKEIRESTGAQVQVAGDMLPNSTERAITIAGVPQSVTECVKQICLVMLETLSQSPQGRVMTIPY

UAGCUUAUCAGACUGAUGUUGA
binding signal (TIAL1): 684 ± 18.7 fluorescence intensity
binding signal (RBMY1A1 / RBMY1B): 602 ± 35.9 fluorescence intensity
binding signal (SHARP(1)): 32 ± 6.87 fluorescence intensity
binding signal (RBMX2): 21.4 ± 3.97 fluorescence intensity
binding signal (RDM1): 21.8 ± 0.523 fluorescence intensity
binding signal (SHARP(2-4)): 705 ± 41.5 fluorescence intensity
binding signal (SRSF10): 33.4 ± 2.35 fluorescence intensity

AGAGGUAGUAGGUUGCAUAGUU
binding signal (hnRNP E1(1-2)): 27.4 ± 2.06 fluorescence intensity
binding signal (TIAL1): 1020 ± 13.1 fluorescence intensity
binding signal (RNPS1): 183 ± 12.6 fluorescence intensity
binding signal (RBMY1A1 / RBMY1B): 2000 ± 49 fluorescence intensity
binding signal (SHARP(1)): 423 ± 5.21 fluorescence intensity
binding signal (RBMX2): 65.8 ± 17.9 fluorescence intensity
binding signal (RDM1): 230 ± 20.4 fluorescence intensity
binding signal (SHARP(2-4)): 711 ± 17.9 fluorescence intensity
binding signal (SRSF10): 422 ± 31.8 fluorescence intensity
binding signal (DDX9(2)/DHX9): 33 ± 2.41 fluorescence intensity

CAGUGCAAUGAUGAAAGGGCAU
binding signal (hnRNP E1(1-2)): 26.8 ± 0.919 fluorescence intensity
binding signal (TIAL1): 523 ± 28 fluorescence intensity
binding signal (RNPS1): 160 ± 25.6 fluorescence intensity
binding signal (RBMY1A1 / RBMY1B): 1153 ± 5.4 fluorescence intensity
binding signal (SHARP(1)): 1723 ± 15.7 fluorescence intensity
binding signal (RBMX2): 29.6 ± 4.16 fluorescence intensity
binding signal (RDM1): 185 ± 14.8 fluorescence intensity
binding signal (SHARP(2-4)): 630 ± 20.1 fluorescence intensity
binding signal (SRSF10): 865.4 ± 6.43 fluorescence intensity
binding signal (DDX9(2)/DHX9): 26 ± 1.37 fluorescence intensity

UGAGGUAGUAGGUUGUAUGGUU
binding signal (hnRNP E1(1-2)): 26.7 ± 0.438 fluorescence intensity
binding signal (TIAL1): 789 ± 12.4 fluorescence intensity
binding signal (RNPS1): 294 ± 40.2 fluorescence intensity
binding signal (RBMY1A1 / RBMY1B): 1403 ± 13.2 fluorescence intensity
binding signal (SHARP(1)): 702.32 ± 0.332 fluorescence intensity
binding signal (RBMX2): 69.6 ± 0.757 fluorescence intensity
binding signal (RDM1): 232 ± 12 fluorescence intensity
binding signal (SHARP(2-4)): 710 ± 31.7 fluorescence intensity
binding signal (SRSF10): 375 ± 21.5 fluorescence intensity
binding signal (DDX9(2)/DHX9): 44.6 ± 4.16 fluorescence intensity

UGAGGUAGUAGGUUGUGUGGUU
binding signal (hnRNP E1(1-2)): 34.9 ± 2.48 fluorescence intensity
binding signal (TIAL1): 740 ± 11.2 fluorescence intensity
binding signal (RNPS1): 565 ± 18.8 fluorescence intensity
binding signal (RBMY1A1 / RBMY1B): 1360 ± 32 fluorescence intensity
binding signal (SHARP(1)): 1119.4 ± 0.849 fluorescence intensity
binding signal (RBMX2): 111 ± 6.68 fluorescence intensity
binding signal (RDM1): 427 ± 12.9 fluorescence intensity
binding signal (SHARP(2-4)): 1000 ± 18.8 fluorescence intensity
binding signal (SRSF10): 467 ± 36.1 fluorescence intensity
binding signal (DDX9(2)/DHX9): 53.91 ± 0.134 fluorescence intensity

UGAGGUAGUAGGUUGUAUAGUU
binding signal (TIAL1): 437 ± 10.1 fluorescence intensity
binding signal (RNPS1): 45.1 ± 1.35 fluorescence intensity
binding signal (RBMY1A1 / RBMY1B): 754 ± 30.5 fluorescence intensity
binding signal (SHARP(1)): 63 ± 1.09 fluorescence intensity
binding signal (RBMX2): 34.7 ± 8.67 fluorescence intensity
binding signal (RDM1): 46.4 ± 1.9 fluorescence intensity
binding signal (SHARP(2-4)): 138 ± 34.1 fluorescence intensity
binding signal (SRSF10): 91 ± 3.12 fluorescence intensity
